Tau FP inhib: qHTS for Inhibitors of Tau Fibril Formation, Fluorescence Polarization; 0.39% of 280,000 active; AID 1468, 2008; Microtubule-associated protein tau (Homo sapiens), P10636; Potency, µM (series often up to 57.7 µM), most hits filed as inhibitors; K18 P301L tau heparin fibrillization, Alexa594 FP, 6 h; note: nearly all actives have a fitted effect of over 55% in size
Target sequence (P10636 561-689 P618L limits assumed): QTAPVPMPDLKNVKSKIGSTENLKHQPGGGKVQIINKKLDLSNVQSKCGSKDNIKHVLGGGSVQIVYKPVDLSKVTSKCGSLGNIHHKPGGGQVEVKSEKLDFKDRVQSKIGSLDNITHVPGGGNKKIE
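Recombinant K18 P301L […], labeled with Alexa 594 at 0.24 uM over 15 uM unlabeled; heparin inducer 20 uM final; 37 C, 6 hr; FP endpoint.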
Tau fluor counter: Counterscreen qHTS for Inhibitors of Tau Fibril Formation, Fluorescence Polarization; Potency, µM (titrated, usually from 57.7 µM); tau K18 P301L Alexa594 fluorescence, heparin fibrillization; 0.93% of 280,000 active; note: nearly all actives have a fitted effect of over 55% in size
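Human tau K18 P301L (15 uM unlabeled, 0.24 uM Alexa 594-labeled) in 100 mM sodium acetate pH 7 with 20 uM heparin, 6 hr at 37 C. ThT 30 uM added, 1 hr ambient; Alexa 594 FP and total fluorescence read at 555/632 nm.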
Tau fibril ThT: qHTS for Inhibitors of Tau Fibril Formation, Thioflavin T Binding | Potency, µM (titrated, usually from 57.4 µM), actives largely listed as inhibitors | Microtubule-associated protein tau (Homo sapiens), P10636 | 2.1% of 270,000 active | recombinant tau K18 P301L (four-repeat tau fragment), heparin-induced fibrillization, ThT fluorescence | AID 1460, 2008; note: nearly all actives have a fitted effect of over 55% in size
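Aggregation was driven by heparin (20 uM final) acting on recombinant tau […] bearing P301L in 100 mM sodium acetate pH 7; fibrils were detected with Thioflavin T.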
JMJD2E inh: qHTS Assay for Inhibitors of Human Jumonji Domain Containing 2E (JMJD2E). Lysine-specific demethylase 4E (Homo sapiens), B2RXH2. JMJD2E catalytic domain, FDH-coupled NADH fluorescence (FDH is formaldehyde dehydrogenase). Potency, µM (series often up to 57.1 µM), actives largely listed as inhibitors. 1.6% of 230,000 active. AID 2147, 2009; active = well fitted inhibition curve with a large enough effect, not every such curve was filed as active; inconclusive = small, poorly fitted or top-dose-only effect, or another doubt; inactive = no such curve, though single readings can be large or run the other way; note: nearly all actives have a fitted effect of over 50% in size
ALDH1A1 inh: qHTS Assay for Inhibitors of Aldehyde Dehydrogenase 1 (ALDH1A1); Purified ALDH1A1, NADH fluorescence, propionaldehyde substrate; Potency, µM (highest dose often 75.3 µM), usual class: inhibitors; 7.3% of 220,000 active; AID 1030, 2008; active = well fitted inhibition curve with a large enough effect, not every such curve was filed as active; inconclusive = small, poorly fitted or top-dose-only effect, or another doubt; inactive = no such curve, though single readings can be large or run the other way
Target sequence (P00352 whole entry, looked up): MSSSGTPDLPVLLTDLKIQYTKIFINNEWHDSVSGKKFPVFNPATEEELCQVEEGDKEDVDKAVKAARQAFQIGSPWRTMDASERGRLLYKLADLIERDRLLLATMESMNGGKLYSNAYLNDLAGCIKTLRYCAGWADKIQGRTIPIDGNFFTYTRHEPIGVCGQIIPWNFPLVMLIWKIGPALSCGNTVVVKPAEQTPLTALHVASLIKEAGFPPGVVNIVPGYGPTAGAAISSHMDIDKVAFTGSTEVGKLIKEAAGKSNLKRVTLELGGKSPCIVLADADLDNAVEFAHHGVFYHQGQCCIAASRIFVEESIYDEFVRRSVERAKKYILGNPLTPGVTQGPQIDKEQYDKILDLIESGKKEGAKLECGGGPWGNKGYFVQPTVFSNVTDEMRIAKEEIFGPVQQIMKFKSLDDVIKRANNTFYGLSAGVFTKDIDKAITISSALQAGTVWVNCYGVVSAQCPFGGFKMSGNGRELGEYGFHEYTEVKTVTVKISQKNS
HPGD inh: qHTS Assay for Inhibitors of HPGD (15-Hydroxyprostaglandin Dehydrogenase); purified HPGD, NADH fluorescence kinetic, PGE2 substrate; Potency, µM, most hits filed as inhibitors; 4.3% of 150,000 active; AID 894, 2007; active = well fitted inhibition curve with a large enough effect, not every such curve was filed as active; inconclusive = small, poorly fitted or top-dose-only effect, or another doubt; inactive = no such curve, though single readings can be large or run the other way
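20 nM HPGD preincubated 15 min at room temperature with compound in 50 mM Tris-HCl pH 8, 0.01% Tween 20. Started with 1 mM NAD+ and 30 uM prostaglandin E2; NADH fluorescence (360/450 nm) read 5 times over 30-s intervals, last minus first.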
Numbers stand for hits; . = inactive; ? = inconclusive; / = not tested or not shown; [ ] = remark or other dose. Most compounds without a hit are left out; they make up all but 9.9% or so of the library. Unless noted, calls come from the whole dose curve; as a rule, active = well fitted curve in the direction sought with a large enough effect; inconclusive = small, poorly fitted or top-dose-only effect, or another doubt; inactive = no such curve, though single readings can be large; an effect the other way counts as inactive or inconclusive.

SMILES | Tau FP inhib | Tau fluor counter | Tau fibril ThT | JMJD2E inh | ALDH1A1 inh | HPGD inh
COc1cccc(/C=N\NC(=O)C2C(=O)NCC2c2ccccc2)c1O (stereo not given) | . | . | . | 28.2µM | . | .
Cn1cc(-c2nc3cnc(Oc4ccccc4)nc3n(Cc3cccs3)c2=O)c2ccccc21 | / | / | / | / | . | /
COc1ccc(Nc2cc(C)c3ccccc3n2)cc1 | . | ? | ? | ? | . | /
CCOC(=O)CC(=O)CSc1ncnc2c1cnn2-c1ccccc1 | . | . | ? | . | 22.4µM | .
COc1ccc(N=N/C(C(C)=O)=C(/C)O)cc1 | . | . | 15.8µM | . | . | /
N#Cc1c(-n2ncnc2-c2ccccc2C(F)(F)F)sc2c1CCCCC2 | . | . | ? | / | / | /
CCOC(=O)/C(C#N)=C1/C=Cc2ccccc2N1CC | . | . | . | . | . | .
O=C(/C=C/c1ccc(Cl)c(Cl)c1)NCc1ccco1 | . | . | . | . | . | ?
COc1ccc(-c2cc(C(F)(F)F)n3ncc(-c4ccccc4)c3n2)cc1 | . | . | ? | / | / | /
CCOC(=O)CN1C(=O)S/C(=C/c2cccc([N+](=O)[O-])c2O)C1=O | . | . | 12.6µM | . | ? | /
CSc1ccccc1-n1nnnc1SCC(=O)Nc1ccccc1C | . | . | . | . | 13µM | .
O=C(CSc1nc2ccccc2n1CC(=O)N1CCCC1)Nc1ccc2c(c1)OCO2 | . | . | . | . | ? | .
c1csc(Cn2nnnc2CN2CCN(c3nc4ccccc4s3)CC2)c1 | . | . | . | . | 16µM | .
COc1ccc(Nc2nc(N3CCCC3)nc(N3CCCC3)n2)c(OC)c1 | ? | ? | ? | . | . | .
N=C1C(c2ccccc2)=C(O)CN1c1cccc2ccccc12 | . | . | . | . | . | /
Cc1cc(C)nc(SCC(=O)N/N=C/c2cc(C)n(-c3ccccc3C)c2C)n1 | . | . | ? | . | 10µM | .
Cc1c(N/C=C(\Cl)C(=O)C(F)(F)F)c(=O)n(-c2ccccc2)n1C | ? | . | ? | ? | 32µM | /
CSc1ncc(Cl)c(C(=O)NCc2ccc(C)cc2)n1 | . | . | . | / | / | /
CCN(CC)Cc1cc2ccccc2c2c1COC2 | . | . | . | . | . | .
Cc1ccc2cc(C(c3nnnn3Cc3ccccc3)N3CCc4ccccc43)c(=O)[nH]c2c1C (stereo not given) | . | . | . | . | ? | .
CC(=O)Oc1ccc(N2C(=O)C3C4C=CC(C5CC45)C3C2=O)cc1[N+](=O)[O-] (stereo not given) | . | . | ? | . | 6.3µM | .
CCN(CC)CCCC(C)NC(=O)c1ccc(Cc2nc3ccccc3[nH]2)cc1 (stereo not given) | / | / | / | / | . | .
COc1ccc(/C=C/CN2CCCC(CO)(Cc3cccc(Cl)c3)C2)cc1 (stereo not given) | . | . | . | . | 20µM | /
NNC(=O)CSCc1nc(-c2ccccc2)cs1 | . | . | . | . | . | /
CCC(=O)N1CCc2cc(S(=O)(=O)N3CCc4ccccc4C3)ccc21 | . | . | . | ? | ? | ?
SMILES | Tau FP inhib | Tau fluor counter | Tau fibril ThT | JMJD2E inh | ALDH1A1 inh | HPGD inh
CCc1ccc(C2NC(=S)NC3=C2C(=O)CCC3)cc1 (stereo not given) | . | . | . | . | ? | .
OC[C@@H]1CCC[C@H](n2cnc3c(=S)nc[nH]c32)O1 | / | / | / | / | .[13.5 µM] | .
O=C(/C=C/c1ccco1)N1CCN(c2ncccn2)CC1 | . | . | . | . | 14.1µM | .
CN(C(=O)CSc1nc2ccc(NC(=O)CCc3ccccc3)cc2s1)c1ccccc1 | . | ? | . | / | / | /
CN1CCN(C2=NC(=O)/C(=C/c3cn[nH]c3-c3ccccc3)S2)CC1 | . | . | . | . | / | /
O=S(=O)(CCN1C=CC(C(F)(F)F)=NCC1)c1ccc(Cl)cc1Cl | . | . | . | . | 13µM | /
O=C(NCCc1ccccc1)C1CCC(CNS(=O)(=O)c2ccccc2)CC1 (stereo not given) | . | . | . | / | / | /
CCc1nc(Nc2ccccc2)c2oc3ccccc3c2n1 | . | . | . | ? | ? | ?
O=C(Nc1cc(S(=O)(=O)Nc2ccc(Cl)cc2)ccc1N1CCCCC1)c1ccc(F)cc1Cl | . | ? | . | ? | 31.6µM | ?
CCS(=O)(=O)Nc1ccc(-c2nnc(SCC(=O)c3ccc(NC(C)=O)c(OC)c3)o2)cc1 | . | . | . | . | . | 0.79µM
Cc1ccc(-c2cc(C(=O)NCCCn3ccnc3)c3cc(Br)ccc3n2)o1 | . | . | ? | ? | ? | ?
Cc1cc(C)n(-c2cc(N3CCN(C(=O)c4cccc(Br)c4)CC3)ccc2[N+](=O)[O-])n1 | . | . | ? | . | 14µM | .
Cc1cc(/C([O-])=C(/C(=S)Nc2ccccc2)[n+]2ccccc2)c(C)n1-c1ccccc1 | . | . | ? | . | ? | .
Cc1ccc(O)c(N=Cc2cc(Cc3ccccc3)cc([N+](=O)[O-])c2O)c1 | ? | ? | 8.9µM | 28µM | 14µM | /
CCCCS(=O)(=O)c1sc2nc(C)cc(C)c2c1N | . | . | . | ? | . | 2.82µM
O=C(O)c1ccc(Nc2nc(-c3cc4ccccc4oc3=O)cs2)cc1O | . | ? | 7.9µM | 20µM | ? | /
COc1ccc(NC(=O)c2ccc(-n3cccn3)c([N+](=O)[O-])c2)cc1 | . | . | ? | . | ? | /
O=S1(=O)CCN2C=Nc3sc4c(c3C2=N1)CCCC4 | . | . | . | . | 8.9µM | .
COc1ccccc1NS(=O)(=O)c1cccc(-n2c(O)c(C=Nc3ccccc3C(=O)O)c3ccccc3c2=O)c1 | . | ? | 16µM | . | / | /
COc1ccccc1CNC(=O)CSc1ccccc1 | . | . | . | . | . | /
S=C(Nc1ccccc1)Nc1ccc(OCc2ccc(Cl)cc2Cl)cc1 | . | 14µM[quencher] | ? | . | ? | .
CCc1cc(SC#N)cc(C)c1N | ? | . | 14.1µM | . | ? | /
N#CCC(N)=C(C#N)C#N | . | . | ? | 7.94µM | . | .

Screening data as filed in PubChem BioAssay.
